# Reference: PubChem BioAssay (NCATS)
# Inconclusive results are not listed. Activity calls are given as the source filed them. Unless noted, the call rests on the fitted dose curve; in most records, active means well fitted curve in either direction with a large enough effect (not every such curve was filed as active); inconclusive means small, poorly fitted or top-dose-only effect, or another doubt; inactive means flat fitted curve, though single readings scatter.
# Legend:
# [1] = target: Lysosomal acid glucosylceramidase (Homo sapiens) (UniProt P04062); experiment: Glucocerebrosidase-p2 (AID 348; in the data active means potency below about 10 µM; further: potency means the concentration at half of the fitted maximal effect); settings: purified GBA, blue fluorogenic substrate, 40 min
# Chain of Lysosomal acid glucosylceramidase (Homo sapiens) (P04062 whole entry, looked up): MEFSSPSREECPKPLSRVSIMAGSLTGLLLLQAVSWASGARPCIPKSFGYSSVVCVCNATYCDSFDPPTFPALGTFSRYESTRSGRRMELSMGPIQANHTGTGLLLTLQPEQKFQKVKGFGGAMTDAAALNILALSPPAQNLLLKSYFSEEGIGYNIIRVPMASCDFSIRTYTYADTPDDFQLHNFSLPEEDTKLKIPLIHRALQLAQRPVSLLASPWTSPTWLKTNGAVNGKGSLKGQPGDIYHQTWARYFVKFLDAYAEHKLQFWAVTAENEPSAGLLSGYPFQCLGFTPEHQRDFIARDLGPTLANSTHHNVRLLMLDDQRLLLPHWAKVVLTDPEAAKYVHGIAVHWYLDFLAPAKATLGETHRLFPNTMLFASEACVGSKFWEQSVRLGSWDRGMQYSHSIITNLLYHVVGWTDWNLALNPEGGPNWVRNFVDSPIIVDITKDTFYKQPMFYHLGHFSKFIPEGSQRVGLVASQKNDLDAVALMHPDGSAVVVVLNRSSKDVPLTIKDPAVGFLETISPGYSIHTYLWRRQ
# Method in brief: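 Normal human glucocerebrosidase (0.2 nM) with blue fluorogenic substrate (80 uM final) in citrate/phosphate pH 5.9 with 10mM sodium taurocholate, 0.01% tween-20; 40 min RT, NaOH/glycine stop; fluorescence Ex 365/Em 440; AC50 from a titration from 0.6 nM upwards.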
# [2] = AP1 Signaling Pathway (AID 357); settings: ME-180 AP-1-bla reporter, EGF-induced, beta-lactamase ratio, 5 h; at 7.69 µM (top of the series) unless noted;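 further: ME-180 reporter cells stimulated with EGF at its EC50 level; on the % scale 0 is the no-effect control and ±100 the full control effect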
# Method in brief: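 Read-out was the 460nm/530nm emission ratio (excitation 405nm) after CCF4 loading for 2.5 hours at room temperature. Cells carried an AP-1-driven beta-lactamase reporter, were stimulated with EC50 EGF plus compound for 5 hours, and AC50 values came from titrations.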
# [3] = target: Cytochrome P450 1A2 (Homo sapiens) (UniProt P05177); experiment: p450-cyp1a2 (AID 410; calls by dose curve; further: potency means the concentration at half of the fitted maximal effect;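 on activity change, negative = inhibition: -100% = full effect of reference inhibitor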); settings: recombinant CYP1A2, luciferin-ME demethylation, luminescence; series mostly up to 57 µM
# Chain of Cytochrome P450 1A2 (Homo sapiens) (P05177 whole entry, looked up): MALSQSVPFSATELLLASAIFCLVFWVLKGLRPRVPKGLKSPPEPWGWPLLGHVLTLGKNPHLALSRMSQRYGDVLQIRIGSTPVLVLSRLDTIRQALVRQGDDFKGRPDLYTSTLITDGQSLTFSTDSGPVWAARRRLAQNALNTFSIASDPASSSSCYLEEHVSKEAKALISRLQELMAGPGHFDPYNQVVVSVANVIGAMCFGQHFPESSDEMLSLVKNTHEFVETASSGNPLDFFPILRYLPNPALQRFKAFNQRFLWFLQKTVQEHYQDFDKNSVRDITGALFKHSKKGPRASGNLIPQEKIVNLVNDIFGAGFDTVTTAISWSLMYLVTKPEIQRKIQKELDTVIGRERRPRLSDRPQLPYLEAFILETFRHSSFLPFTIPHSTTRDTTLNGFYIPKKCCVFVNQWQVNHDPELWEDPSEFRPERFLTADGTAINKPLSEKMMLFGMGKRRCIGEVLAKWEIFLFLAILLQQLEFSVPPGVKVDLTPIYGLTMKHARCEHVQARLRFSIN
# Method in brief: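 Luminescent demethylation readout: Luciferin-ME (100uM, equal to Km) turned over by 20nM CYP1A2 for 60 min at room temperature after NADPH regeneration addition, following 10 min compound preincubation. Normalization used 57 uM furafylline as full inhibition.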
# [4] = Stat Signaling Pathway (AID 446); settings: ME-180 (cervical carcinoma) SIE beta-lactamase reporter, IL-6 stimulated, 5 h; at 7.69 µM (top of the series) unless noted;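 further: ME-180 cervical cancer cells given 40 pM IL-6 alongside compound; SIE-controlled beta-lactamase reporter measured as 460/530 nm FRET emission ratio; on the % scale 0 is the no-effect control and ±100 the full control effect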
# Method in brief: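 Emission at 460 and 530 nm (excitation 405 nm) reports SIE-controlled beta-lactamase in ME-180 cells. Cells received compound with 40 pM IL-6 for 5 hrs at 37 C; data scaled between 300 pM IL-6 and 125 nM JAK-inhibitor controls.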
# [5] = target: Glucocorticoid receptor (Homo sapiens) (UniProt P04150); experiment: GR-EFC Redistribution (AID 451; calls by dose curve; further: potency means the concentration at half of the fitted maximal effect); settings: CHO-K1 GR-EFC translocation, beta-gal luminescence, 2 h
# Chain of Glucocorticoid receptor (Homo sapiens) (P04150 whole entry, looked up, the tested form may be a part): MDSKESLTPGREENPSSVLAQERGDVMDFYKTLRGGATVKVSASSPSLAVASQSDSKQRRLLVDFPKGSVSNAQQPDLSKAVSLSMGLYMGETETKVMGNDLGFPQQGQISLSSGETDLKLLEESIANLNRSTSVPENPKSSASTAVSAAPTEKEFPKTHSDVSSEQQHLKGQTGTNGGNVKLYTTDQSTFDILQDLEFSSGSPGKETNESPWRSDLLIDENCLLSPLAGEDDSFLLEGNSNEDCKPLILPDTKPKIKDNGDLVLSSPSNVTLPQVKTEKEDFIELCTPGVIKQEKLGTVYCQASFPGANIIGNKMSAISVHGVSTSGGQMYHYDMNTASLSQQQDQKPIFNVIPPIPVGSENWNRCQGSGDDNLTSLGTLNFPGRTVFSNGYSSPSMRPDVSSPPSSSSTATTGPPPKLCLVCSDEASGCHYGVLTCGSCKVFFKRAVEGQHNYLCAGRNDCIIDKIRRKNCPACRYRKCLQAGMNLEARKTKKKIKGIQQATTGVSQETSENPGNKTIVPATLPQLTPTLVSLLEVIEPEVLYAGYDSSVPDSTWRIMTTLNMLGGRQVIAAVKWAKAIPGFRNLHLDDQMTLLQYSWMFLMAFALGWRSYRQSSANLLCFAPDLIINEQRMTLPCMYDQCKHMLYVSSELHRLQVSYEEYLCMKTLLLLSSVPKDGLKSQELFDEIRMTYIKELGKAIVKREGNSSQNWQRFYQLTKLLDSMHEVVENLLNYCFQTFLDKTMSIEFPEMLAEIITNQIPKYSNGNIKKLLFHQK
# Method in brief: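 CHO-K1 cells stably expressing nuclear-localized β-gal enzyme acceptor and GR fused C-terminally to the enzyme donor fragment; ligand-driven nuclear translocation restores β-gal by complementation. Compounds titrated up to 46 uM final, 2 h at 37 °C; luminescence read.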
# [6] = target: Mitogen-activated protein kinase 10 (Mus musculus) (UniProt Q61831); experiment: JNK3 AlphaScreen Assay (AID 530); settings: JNK3 lysate, c-Jun phosphorylation; series mostly up to 57.1 µM;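 further: kinase came from lysate of stimulated human HepG2 cells; signal reports phosphorylation of biotinylated GST-cJun 1-79 at Ser73 with 10 µM ATP; on the % scale 0 is the no-effect control and ±100 the full control effect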
# Method in brief: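 Phosphorylation of biotinylated GST-cJun(1-79) at Ser73 is measured by AlphaScreen proximity luminescence. Enzyme is JNK3 in HepG2 lysates activated with interleukin-1beta and tumor necrosis factor alpha; ATP is 10 uM final.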
# [7] = target: 3',5'-cyclic-AMP phosphodiesterase 4B (Homo sapiens) (UniProt Q07343); experiment: qHTS Assay for Inhibitors of PDE-IV (AID 607; active means well fitted activation curve with a large enough effect in the main read-out, with a control signal flat, not every such curve was filed as active; further: % of control where 0% means no effect); settings: HEK293 ACTOne CNG channel cells, membrane potential fluorescence; series mostly up to 22.9 µM
# Chain of 3',5'-cyclic-AMP phosphodiesterase 4B (Homo sapiens) (Q07343 whole entry, looked up): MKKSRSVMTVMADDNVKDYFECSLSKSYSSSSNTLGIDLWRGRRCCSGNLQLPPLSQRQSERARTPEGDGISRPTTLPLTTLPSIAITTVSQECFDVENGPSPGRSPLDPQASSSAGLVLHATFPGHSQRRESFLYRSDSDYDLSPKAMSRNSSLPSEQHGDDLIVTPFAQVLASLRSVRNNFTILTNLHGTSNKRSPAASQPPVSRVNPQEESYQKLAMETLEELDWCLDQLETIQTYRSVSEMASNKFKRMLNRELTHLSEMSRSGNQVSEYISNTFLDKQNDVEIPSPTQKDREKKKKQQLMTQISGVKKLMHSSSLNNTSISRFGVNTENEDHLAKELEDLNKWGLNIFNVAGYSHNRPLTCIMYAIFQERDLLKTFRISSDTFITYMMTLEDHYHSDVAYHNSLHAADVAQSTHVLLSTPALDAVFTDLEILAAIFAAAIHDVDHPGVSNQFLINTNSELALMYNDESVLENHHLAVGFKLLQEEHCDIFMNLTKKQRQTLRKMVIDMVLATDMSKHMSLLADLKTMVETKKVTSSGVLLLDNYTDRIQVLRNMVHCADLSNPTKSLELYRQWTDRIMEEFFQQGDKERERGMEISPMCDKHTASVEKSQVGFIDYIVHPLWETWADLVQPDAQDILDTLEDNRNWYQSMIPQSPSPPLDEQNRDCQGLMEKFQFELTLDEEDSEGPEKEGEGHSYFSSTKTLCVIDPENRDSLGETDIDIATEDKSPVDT
# Method in brief: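 The readout is membrane depolarisation from a cAMP-sensing CNG channel, detected with a potential dye at ex 535/em 590. Cells were HEK293-derived (endogenous PDE-IV) at 1000 cells/well, titrated up to 22.9 uM final.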
# [8] = qHTS Assay for Lipid Storage Modulators (AID 1519; calls by dose curve); settings: Drosophila S3 cells, BODIPY lipid droplet/cell ratio, laser cytometry, cells loaded with oleic acid; for activity change, negative = inhibition: at 57.5 µM (top of the series)
# Method in brief: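 Cells seeded at 5,000 per well were treated with compounds over a concentration series and loaded with oleic acid (400 uM, as added). Lipid droplet fluorescence (488 nm excitation, 500-530 nm channel) was read by laser-scanning cytometry and normalized to 20 uM Triacsin C.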
# [9] = Primary qHTS for small molecule stabilizers of the endoplasmic reticulum resident proteome: Secreted ER Calcium Modulated Protein (SERCaMP) assay (AID 1508630; active means well fitted curve in the direction sought with a large enough effect; an effect the other way counts as inactive or inconclusive; further: on the % scale 0 is the no-effect control and ±100 the full control effect); settings: SH-SY5Y GLuc-SERCaMP (Gaussia luciferase released on ER calcium loss) secretion, thapsigargin, luminescence; series mostly up to 38.4 µM
# Method in brief: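 The SH-SY5Y reporter protocol was run at 3 concentrations up to 38.3 uM (primary) or 11 concentrations (follow-up): 16 h compound, 100 nM thapsigargin for 4 h, then extracellular luciferase luminescence.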
# [10] = target: Glucocorticoid receptor (Homo sapiens) (UniProt P04150); experiment: GR-GFP Redistribution (AID 450;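 active means compounds whose dose series gives a full or clear partial fitted curve of increased nuclear translocation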; further: potency means the concentration at half of the fitted maximal effect); settings: U2OS GR-GFP nuclear translocation, laser cytometry, 2 h
# [11] = target: Cytochrome P450 3A4 (Homo sapiens) (UniProt P08684); experiment: qHTS Assay for Activators of Cytochrome P450 3A4 (AID 885; active means well fitted curve in the direction sought with a large enough effect; an effect the other way counts as inactive or inconclusive; further: nearly all actives have a fitted effect of over 65% in size; further: potency means the concentration at half of the fitted maximal effect); settings: recombinant CYP3A4, Luciferin-PPXE luminescence, 60 min; series mostly up to 57.1 µM
# Chain of Cytochrome P450 3A4 (Homo sapiens) (P08684 whole entry, looked up): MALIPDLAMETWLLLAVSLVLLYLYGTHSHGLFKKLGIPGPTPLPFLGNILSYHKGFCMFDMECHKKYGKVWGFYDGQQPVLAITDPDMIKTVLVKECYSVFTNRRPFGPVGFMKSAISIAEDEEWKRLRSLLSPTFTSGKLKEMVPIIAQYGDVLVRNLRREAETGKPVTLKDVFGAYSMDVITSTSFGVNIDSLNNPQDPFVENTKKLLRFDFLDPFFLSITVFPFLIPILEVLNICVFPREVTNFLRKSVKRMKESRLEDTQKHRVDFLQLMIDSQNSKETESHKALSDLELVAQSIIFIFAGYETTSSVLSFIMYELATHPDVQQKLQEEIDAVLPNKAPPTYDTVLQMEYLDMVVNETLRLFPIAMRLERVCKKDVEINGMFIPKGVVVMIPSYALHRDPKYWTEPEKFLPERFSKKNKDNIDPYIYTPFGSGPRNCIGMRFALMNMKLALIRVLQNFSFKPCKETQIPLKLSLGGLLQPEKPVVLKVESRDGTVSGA
# Method in brief: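 Activators are scored by enhanced luminescence from CYP3A4 conversion of luciferin-PPXE (25uM, equal to KM) to luciferin, after 60 min at RT with an NADPH-regenerating system.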
# [12] = Confirmation and Secondary Assay for Modulators of Hemoglobin Beta Chain Splicing at IVS2 654 locus (AID 910; active means well fitted curve in the direction sought with a large enough effect; an effect the other way counts as inactive or inconclusive;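 further: per-well total GFP intensity by laser scanning cytometry after 2-day treatment; % of control where 0% means no effect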); settings: HeLa EGFP-654 splicing reporter, GFP fluorescence, 48 h; series mostly up to 38.3 µM
# Method in brief: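 HeLa cells stably carrying EGFP interrupted by mutant beta-globin IVS2-654 intron (CMV-driven) were treated with compound for 2 days at 37C; corrected splicing was scored as total peak GFP intensity per well (488 nm excitation, 500-520 nm emission).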
# [13] = Confirmation and Secondary Assay for Modulators of Hemoglobin Beta Chain Splicing at IVS2 705 locus (AID 930; active means well fitted curve in the direction sought with a large enough effect; an effect the other way counts as inactive or inconclusive;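 further: HeLa cells stably expressing the EGFP-705 splicing reporter; GFP fluorescence per well restored by corrected splicing of the IVS2-705 intron in EGFP; % of control where 0% means no effect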); settings: HeLa EGFP-705 splicing reporter, GFP fluorescence, 48 h; series mostly up to 38.3 µM
# Method in brief: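 Stable HeLa line with EGFP disrupted by mutant beta-globin intron 2 (705). Overnight attachment, then 2 days of compound at 37C, 5% CO2. Signal: peak GFP intensity summed over objects 5-250 µm.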
# [14] = target: Ubiquitin carboxyl-terminal hydrolase 1 (Homo sapiens) (UniProt O94782); experiment: Inhibitors of USP1/UAF1: Pilot qHTS (AID 504865; active means well fitted curve in the direction sought with a large enough effect; an effect the other way counts as inactive or inconclusive;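 further: rhodamine fluorescence freed from ubiquitin-rhodamine substrate followed over time; top concentration of the series differs between compounds; on the % scale 0 is the no-effect control and ±100 the full control effect; nearly all actives have a fitted effect of over 35% in size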); settings: purified USP1/UAF1, Ub-rhodamine cleavage fluorescence; series mostly up to 54.9 µM
# Chain of Ubiquitin carboxyl-terminal hydrolase 1 (Homo sapiens) (O94782 whole entry, looked up): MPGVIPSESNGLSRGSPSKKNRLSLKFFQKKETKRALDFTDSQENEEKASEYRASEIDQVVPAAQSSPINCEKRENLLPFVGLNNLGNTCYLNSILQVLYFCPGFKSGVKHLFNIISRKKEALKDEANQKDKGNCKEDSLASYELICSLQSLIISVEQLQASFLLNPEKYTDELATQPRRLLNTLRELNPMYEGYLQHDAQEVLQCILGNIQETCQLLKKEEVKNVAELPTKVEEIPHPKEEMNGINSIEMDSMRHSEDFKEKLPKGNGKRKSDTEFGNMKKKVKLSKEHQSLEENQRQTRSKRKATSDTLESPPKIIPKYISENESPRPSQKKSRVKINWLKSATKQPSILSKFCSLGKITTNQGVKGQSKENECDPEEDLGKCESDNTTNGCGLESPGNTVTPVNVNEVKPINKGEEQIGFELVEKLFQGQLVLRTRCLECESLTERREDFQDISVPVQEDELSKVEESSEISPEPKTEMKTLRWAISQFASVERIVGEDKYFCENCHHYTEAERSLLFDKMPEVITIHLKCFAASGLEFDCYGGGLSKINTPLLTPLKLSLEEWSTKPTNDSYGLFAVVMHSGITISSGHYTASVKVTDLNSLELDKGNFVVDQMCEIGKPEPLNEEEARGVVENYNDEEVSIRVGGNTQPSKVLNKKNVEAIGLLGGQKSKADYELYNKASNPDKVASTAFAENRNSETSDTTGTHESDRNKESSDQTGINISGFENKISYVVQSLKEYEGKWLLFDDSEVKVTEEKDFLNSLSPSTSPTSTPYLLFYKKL
# Method in brief: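 USP1/UAF1 complex at 1 nM preincubated 15 min at room temperature with compound, then Ub-Rho substrate added at 150 nM final. Fluorescence (480/540 nm) read kinetically in 50 mM HEPES pH 7.8, 0.5 mM EDTA, 1 mM TCEP, 0.1 mg/ml BSA, 0.01% Tween-20.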
# [15] = target: Cytochrome P450 2D6 (Homo sapiens) (UniProt P10635); experiment: qHTS Assay for Inhibitors and Substrates of Cytochrome P450 2D6 (AID 891; active means well fitted curve in the direction sought with a large enough effect; an effect the other way counts as inactive or inconclusive; further: potency means the concentration at half of the fitted maximal effect; nearly all actives have a fitted effect of over 60% in size); settings: recombinant CYP2D6, luciferin-ME EGE luminescence; series mostly up to 57.1 µM
# Chain of Cytochrome P450 2D6 (Homo sapiens) (P10635 whole entry, looked up): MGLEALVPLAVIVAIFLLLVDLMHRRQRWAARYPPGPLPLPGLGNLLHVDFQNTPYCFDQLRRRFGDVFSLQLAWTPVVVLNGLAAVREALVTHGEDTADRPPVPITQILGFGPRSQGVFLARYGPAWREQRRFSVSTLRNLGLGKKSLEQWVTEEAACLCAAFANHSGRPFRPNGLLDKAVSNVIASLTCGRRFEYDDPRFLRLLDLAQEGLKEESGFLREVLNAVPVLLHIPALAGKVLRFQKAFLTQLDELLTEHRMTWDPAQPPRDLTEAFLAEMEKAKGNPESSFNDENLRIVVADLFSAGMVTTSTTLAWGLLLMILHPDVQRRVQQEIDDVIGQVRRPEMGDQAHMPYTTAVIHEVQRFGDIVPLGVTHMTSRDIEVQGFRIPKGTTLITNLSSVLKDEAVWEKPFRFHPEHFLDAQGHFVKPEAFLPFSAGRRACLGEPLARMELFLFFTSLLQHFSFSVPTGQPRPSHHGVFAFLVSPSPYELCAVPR
# Method in brief: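 Luminescent read-out of luciferin formed by 5 nM human CYP2D6 demethylating 30 uM Luciferin-ME EGE (Km level) over 60 min at room temperature after NADPH regeneration addition. Data normalized to full inhibition by 1.43 uM quinidine.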
# [16] = target: Cytochrome P450 3A4 (Homo sapiens) (UniProt P08684); experiment: qHTS Assay for Inhibitors and Substrates of Cytochrome P450 3A4 (AID 884; active means well fitted curve in the direction sought with a large enough effect; an effect the other way counts as inactive or inconclusive; further: on the % scale 0 is the no-effect control and ±100 the full control effect; nearly all actives have a fitted effect of over 50% in size); settings: recombinant CYP3A4, Luciferin-PPXE luminescence; series mostly up to 57.1 µM
# Method in brief: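 Luminescent readout of luciferin produced by CYP3A4 (20 nM) dealkylation of Luciferin-PPXE, 25 uM (its KM). NADPH-driven reaction ran 60 min at RT after 10 min compound preincubation; data scaled to 57 uM ketoconazole as 100% inhibition.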
# [17] = measured here: cell count channel max response
# [18] = measured here: lipid channel max response
SMILES,Potency [1],"activity change, negative = inhibition [2]",Potency [3],"activity, negative = inhibition [4]",Potency [5],Potency [6],Potency [7],"activity change, negative = inhibition [8]","max response [8, 17] [%]","max response [8, 18] [%]",outcome [9],Potency [10],Potency [11],Potency [12],outcome [13],Potency [14],Potency [15],Potency [16]
CC(=O)N1CCC2(CCN(Cc3ccccc3)CC2)CC1,> 11.4 µM (inactive),-7.18% (inactive),inactive,-5.27% (inactive),> 46 µM (inactive),inactive,inactive,-3.2% (inactive),-4.28,-4.62,inactive,–,–,–,–,–,–,–
CN(C)Cc1ccccc1-c1cncnc1NC1CC1,> 11.4 µM (inactive),-1.86% (inactive),15.8 µM (active),2.98% (inactive),> 46 µM (inactive),inactive,inactive,6.51% (inactive),18.3,22.5,inactive,> 46 µM (inactive),inactive,inactive,inactive,inactive,–,–
CC(C)CN1CCC2(CC1)CCN(C(=O)c1cccn1C)CC2,> 11.4 µM (inactive),-13.5% (inactive),inactive,-4.86% (inactive),> 46 µM (inactive),inactive,inactive,0.342% (inactive),-5.62,-4.46,inactive,–,–,–,–,–,–,–
N#Cc1ccc(CN2CCC3(CC2)CCN(C(=O)c2cc(C(F)(F)F)cc(C(F)(F)F)c2)CC3)cc1,> 11.4 µM (inactive),7.04% (inactive),inactive,3.33% (inactive),> 46 µM (inactive),inactive,inactive,1.9% (inactive),7.25,11,inactive,–,–,–,–,–,–,–
CN(C)Cc1ccccc1-c1cncnc1NCc1cccnc1,> 11.4 µM (inactive),-0.642% (inactive),12.6 µM (active),9.42% (inactive),> 46 µM (inactive),inactive,inactive,2.08% (inactive),3.75,4.73,inactive,> 46 µM (inactive),inactive,inactive,–,inactive,6.31 µM (active),–
Cc1noc(C)c1C(=O)N1CCC2(CCCN(Cc3ccccc3)C2)CC1,> 11.4 µM (inactive),3.01% (inactive),inactive,4.66% (inactive),> 46 µM (inactive),inactive,inactive,4.04% (inactive),15.8,21.7,inactive,–,inactive,–,–,–,–,–
Cn1cccc1C(=O)N1CCC2(CC1)CCN(C(c1ccccc1)c1ccccc1)CC2,> 11.4 µM (inactive),-3.6% (inactive),5.01 µM (active),-4.66% (inactive),> 46 µM (inactive),inactive,inactive,-19.5% (inactive),11.8,-8.47,inactive,–,15.8 µM (active),–,–,–,–,inactive
